Assays:
Assay in all cases: cross-linking mass spectrometry
EMC2 = EMC2 (UniProt Q15006); conditions: DSSO
ERLIN2 = ERLIN2 (UniProt O94905)
ERP44 = ERP44 (UniProt Q9BS26); conditions: DMTMM
FBRS = FBRS (UniProt Q9HAH7); conditions: DMTMM
FBXO28 = FBXO28 (UniProt Q9NVF7); conditions: DMTMM
FKBP8 = FKBP8 (UniProt Q14318); conditions: DSSO
MLEC = MLEC (UniProt Q14165); conditions: DSSO
STT3A = STT3A (UniProt P46977); conditions: DSSO
STT3B = STT3B (UniProt Q8TCJ2); conditions: DSSO
FLOT2 = FLOT2 (UniProt Q14254); conditions: DHSO
GALNTL5 = GALNTL5 (UniProt Q7Z4T8); conditions: DSSO
GATAD2A = GATAD2A (UniProt Q86YP4); conditions: DMTMM
RBBP7 = RBBP7 (UniProt Q16576)
ZNF800 = ZNF800 (UniProt Q2TB10); conditions: DSSO
MTA3 = MTA3 (UniProt Q9BTC8); conditions: DSSO
GIT1 = GIT1 (UniProt Q9Y2X7); conditions: DMTMM
GNG12 = GNG12 (UniProt Q9UBI6); conditions: DSSO
HADHA = HADHA (UniProt P40939); conditions: DSSO
HDAC1 = HDAC1 (UniProt Q13547); conditions: DSSO
HDAC2 = HDAC2 (UniProt Q92769); conditions: DSSO
SIN3A = SIN3A (UniProt Q96ST3); conditions: DSSO
HNRNPD = HNRNPD (UniProt Q14103); conditions: DSSO
HSP90AB1 = HSP90AB1 (UniProt P08238); conditions: DSSO
IARS1 = IARS1 (UniProt P41252); conditions: DSSO
IFT74 = IFT74 (UniProt Q96LB3); conditions: DSSO
IGF1R = IGF1R (UniProt P08069); conditions: DMTMM
IGF2R = IGF2R (UniProt P11717); conditions: DSSO
INTS13 = INTS13 (UniProt Q9NVM9); conditions: DSSO
INVS = INVS (UniProt Q9Y283); conditions: DMTMM
KCNH1 = KCNH1 (UniProt O95259); conditions: DMTMM
KGD4 = KGD4 (UniProt P82909); conditions: DSSO
KIF21A = KIF21A (UniProt Q7Z4S6); conditions: DSSO
PAAF1 = PAAF1 (UniProt Q9BRP4); conditions: DSSO
KLC1 = KLC1 (UniProt Q07866); conditions: DSSO
LAMC1 = LAMC1 (UniProt P11047); conditions: DMTMM
LARS1 = LARS1 (UniProt Q9P2J5); conditions: DSSO
LDHB = LDHB (UniProt P07195); conditions: DSSO
LMBRD1 = LMBRD1 (UniProt Q9NUN5); conditions: DMTMM

## EMC8, O43402
EMC2
  cross-linked residues: K100 - K136

## ERLIN1, O75477
ERLIN2; DHSO
  cross-linked residues: E221 - E226
ERLIN2; DMTMM
  cross-linked residues: E331 - K287

## PRDX4, Q13162
ERP44
  cross-linked residues: K263 - D324

## THOC3, Q96J01
FBRS
  cross-linked residues: K343 - E3

## SKP1, P63208
FBXO28
  cross-linked residues: E148 - K222

## RPN1, P04843
FKBP8
  cross-linked residues: K488 - K366
MLEC
  cross-linked residues: K187 - K85
STT3A
  cross-linked residues: K258 - K695
STT3B
  cross-linked residues: K258 - K773

## FLOT1, O75955
FLOT2
  cross-linked residues: E310 - E302

## RPL10, P27635
GALNTL5
  cross-linked residues: K145 - K363

## MTA1, Q13330
GATAD2A
  cross-linked residues: D309 - K204
RBBP7; DMTMM
  cross-linked residues: K532 - E351
ZNF800
  cross-linked residues: K208 - K55

## MBD3, O95983
GATAD2A
  cross-linked residues: D160 - K172
MTA3
  cross-linked residues: K68 - K41

## GIT2, Q14161
GIT1
  cross-linked residues: K464 - D525

## GNA13, Q14344
GNG12
  cross-linked residues: K94 - K4

## ATP5MG, O75964
HADHA
  cross-linked residues: K55 - K625

## SIN3B, O75182
HDAC1
  cross-linked residues: K412 - K74

## HDAC1, Q13547
HDAC2
  cross-linked residues: K476 - K75
RBBP7; DSSO
  cross-linked residues: K220 - K159
SIN3A
  cross-linked residues: K74 - K569

## HNRNPDL, O14979
HNRNPD
  cross-linked residues: K212 - K119

## ADGRB3, O60242
HSP90AB1
  cross-linked residues: K1056 - K624

## EPRS1, P07814
IARS1
  cross-linked residues: K512 - K1113

## IFT81, Q8WYA0
IFT74
  cross-linked residues: K491 - K434

## INSR, P06213
IGF1R
  cross-linked residues: E180 - K667

## CTSA, P10619
IGF2R
  cross-linked residues: K383 - K1104

## INTS14, Q96SY0
INTS13
  cross-linked residues: K394 - K73

## ATP1A1, P05023
INVS
  cross-linked residues: K212 - E690

## TARS3, A2RTX5
KCNH1
  cross-linked residues: E303 - K748

## DLD, P09622
KGD4
  cross-linked residues: K445 - K17

## PSMD3, O43242
KIF21A
  cross-linked residues: K404 - K847
PAAF1
  cross-linked residues: K54 - K373

## KIF5B, P33176
KLC1
  cross-linked residues: K801 - K18

## LAMA5, O15230
LAMC1
  cross-linked residues: E2378 - K1235

## IARS1, P41252
LARS1
  cross-linked residues: K344 - K1133

## LDHA, P00338
LDHB
  cross-linked residues: K14 - K156

## CD151, P48509
LMBRD1
  cross-linked residues: G2 - E239

Reference: publication doi:10.1101/2025.02.07.636106
